In PubChem BioAssay (NCATS):
Inconclusive results are not listed. A call without a number means that no potency is given here. Values without a mark were called inactive. Calls of active or inactive are those of the source. Calls follow the shape of the dose curve; as a rule, active = well fitted inhibition curve with a large enough effect; inconclusive = small, poorly fitted or top-dose-only effect; inactive = no such curve, though single readings can be large or run the other way.

assay: Primary fluorescence-based thiol-reactive (MSTI) qHTS assay for identification of artifact compounds. (AID 1845221); settings: MSTI thiol-reactivity probe, 1 h; series mostly up to 53.8 µM; also: nearly all actives have a fitted effect of over 65% in size;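 as to activity change, negative = thiol reactive: thiol-reactive compounds lower the probe fluorescence signal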
Text: PI: Alexander Tropsha Ph.D.
UNC Eshelman School of Pharmacy
University of North Carolina, Chapel Hill, North Carolina
Hits from high-throughput screening (HTS) of chemical libraries are often false positives due to their interference with the assay detection technology. In response to this problem, we generated the largest publicly available library of chemical liabilities and developed a free webtool to predict HTS artifacts, both of which are described herein. More specifically, we generated, curated, and integrated HTS datasets for thiol reactivity, redox activity, and luciferase (firefly and nano) activity. Using these curated datasets, we developed and validated several Quantitative Structure-Interference Relationship (QSIR) models to predict nuisance behavior. […] These models were employed for virtual profiling of the National Center for Advancing Translational Science's (NCATS) in-house library, and 256 compounds for each assay were selected for the experimental validation of nuisance behavior. The BA for these external predictions ranged from 58 to 78% for compounds within the applicability domains of the models. […] The models developed in this study, along with aggregation models previously developed by our group (SCAM Detective) were implemented in "Liability Predictor," an online tool which may be used as part of chemical library design or for triaging HTS hits. Both the models and the curated datasets are publicly available at https://liability.mml.unc.edu/.
SEQUENCE No. (e.g., 1, 2, 3, etc.); […] (e.g., Cells, Incubation, Reagent, etc.); VALUE; DESCRIPTION.
1; Reagent; 4 uL; […].
2; Compounds and control; 16 nL; Kalypsis pin tool (Wako USA) equipped with a 1536-well pin head.
4; Detection; Fluorescence, ViewLux microplate reader, 525 nm excitation, 598 nm emission.
NOTES (numbers refer to Sequence numbers above)
1. Assays determining (E)-2-(4-mercaptostyryl)-1,3,3-trimethyl-3H-indol-1-ium (MSTI) reactivity were performed as previously described in the literature with modifications for the quick identification of compounds reacting with thiol. In brief, 4 uL of MSTI or positive control Acetyl-MSTI (final concentrations of 4 uM and 4 uM, respectively) in assay buffer (2% DMSO in 1X PBS pH 7.4) was dispensed into all wells of a 1536-well assay plate (solid-bottom black plate; Greiner Bio One, Monroe, NC).
2. A Wako Pin-tool (Wako Automation, Richmond, VA) was used to transfer 16 nL of compounds (consisting of 7-plates in qHTS format, final concentration range 18.3 nM to 114 uM) or control MLS001163887 (final concentration range 1.22 nM to 40 uM).
3. Plates were centrifuged (121xg, 15 seconds) and incubated for 1 hour at room temperature protected from light.
4. Samples were read for fluorescence (Ex/Em = 525(20)/598(25) nm) on a ViewLux CCD imager (PerkinElmer). Data were normalized to Acetyl-MSTI (0% activity) and MSTI (100% activity) and the resulting percent inhibition data were fitted to a 4-parameter Hill equation using NCATS in-house software.
Potency is read from the fitted curve at half-maximal effect.

SMILES | Potency | activity change, negative = thiol reactive
CC(=O)NC[C@H]1CN(c2ccc(N3CCOCC3)c(F)c2)C(=O)O1 | inactive | –
CCCS(=O)c1ccc2nc(NC(=O)OC)[nH]c2c1 (configuration not stated) | inactive | –
Cc1nc(Nc2ncc(C(=O)Nc3c(C)cccc3Cl)s2)cc(N2CCN(CCO)CC2)n1 | inactive | –
OC(CN1CCN(c2cccc(Cl)c2)CC1)C(c1ccccc1)c1ccccc1 (configuration not stated) | inactive | –
COCCCOc1ccnc(CS(=O)c2nc3ccccc3[nH]2)c1C (configuration not stated) | inactive | –
Cc1ccc(Nc2nccc(N(C)c3ccc4c(C)n(C)nc4c3)n2)cc1S(N)(=O)=O | inactive | –
COc1c(O)cc2c(c1O)[C@@H]1O[C@H](CO)[C@@H](O)[C@H](O)[C@H]1OC2=O | 11.7 µM (active) | –
O=C(OC1C[C@H]2CC[C@@H](C1)[N+]21CCCC1)C(O)(c1ccccc1)c1ccccc1 (some centres not stated) | inactive | –
COc1cc(Nc2c(C#N)cnc3cc(OCCCN4CCN(C)CC4)c(OC)cc23)c(Cl)cc1Cl | inactive | –
Clc1ccc(C(Cn2ccnc2)OCc2c(Cl)cccc2Cl)c(Cl)c1 (configuration not stated) | inactive | –
COc1cc2c(N3CCN(C(=O)Nc4ccc(OC(C)C)cc4)CC3)ncnc2cc1OCCCN1CCCCC1 | inactive | –
O=C(NOCC1CC1)c1ccc(F)c(F)c1Nc1ccc(I)cc1Cl | inactive | –
CC(=O)O[C@H]1C(=O)[C@@]2(C)C([C@H](OC(=O)c3ccccc3)[C@]3(O)C[C@H](OC(=O)[C@H](O)[C@@H](NC(=O)c4ccccc4)c4ccccc4)C(C)=C1C3(C)C)[C@]1(OC(C)=O)CO[C@@H]1C[C@@H]2O (some centres not stated) | inactive | –
CN(C)CCCC1(c2ccc(F)cc2)OCc2cc(C#N)ccc21 (configuration not stated) | inactive | –
O=C(O)c1cccc(-c2noc(-c3ccccc3F)n2)c1 | inactive | –
Cc1nccn1CC1CCc2c(c3ccccc3n2C)C1=O (configuration not stated) | inactive | –
CC(C)c1nc(CN(C)C(=O)N[C@H](C(=O)N[C@@H](Cc2ccccc2)C[C@H](O)[C@H](Cc2ccccc2)NC(=O)OCc2cncs2)C(C)C)cs1 | inactive | –
COc1ccc(C2(C#N)CCC(C(=O)O)CC2)cc1OC1CCCC1 (configuration not stated) | inactive | –
N[C@@H](Cc1cc(I)c(Oc2cc(I)c(O)c(I)c2)c(I)c1)C(=O)O | 0.736 µM (active) | –
COc1ccccc1N1CCN(CCN(C(=O)C2CCCCC2)c2ccccn2)CC1 | inactive | –
CCC1=C(C)CN(C(=O)NCCc2ccc(S(=O)(=O)NC(=O)NC3CCC(C)CC3)cc2)C1=O (configuration not stated) | inactive | –
CC(C)C[C@H](NC(=O)[C@H](Cc1ccccc1)NC(=O)c1cnccn1)B(O)O | inactive | –
CCC(C)(Oc1ccc(C2(c3ccc(OC(C)(CC)C(=O)O)cc3)CCCCC2)cc1)C(=O)O (configuration not stated) | inactive | –
CN(C)C(=O)[C@H](O)[C@H](Cc1ccccc1)NC(=O)c1cc2cc(Cl)ccc2[nH]1 | inactive | –
CN(c1nccc(=O)[nH]1)C1CCN(c2nc3ccccc3n2Cc2ccc(F)cc2)CC1 | inactive | –
CCN(CCO)CCCC(C)Nc1ccnc2cc(Cl)ccc12 (configuration not stated) | – | -3.32% [at 6.41 µM]
Cc1ccc(NC(=O)c2ccc(CN3CCN(C)CC3)cc2)cc1Nc1nccc(-c2cccnc2)n1 | inactive | –
